Data as given in PubChem BioAssay (NCI).
The panel holds about 83,000 compounds, 20% with a hit somewhere; the sample as a whole holds those more often.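 Step 1: grow cells in 96-well plates. Step 2: add test compound at a single concentration. Step 3: incubate 48 h. Step 4: record percent growth.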 Active and inactive are the calls of the source. How the source made its calls: active means growth percent below 10; inactive means the rest.

Key:
Experiment in all cases: NCI-60 one-dose screen, 48 h (100 = growth as untreated, 0 = no growth, -100 = all killed)
Details in all cases: 10 µM unless noted
NCI-H23 lung = system: NCI-H23 lung
NCI-H226 lung = system: NCI-H226 lung
NCI-H322M lung = system: NCI-H322M lung
HOP-62 NSCLC = system: HOP-62 NSCLC
NCI-H460 lung = system: NCI-H460 lung
HOP-92 NSCLC = system: HOP-92 NSCLC
NCI-H522 lung = system: NCI-H522 lung
A549/ATCC NSCLC = system: A549/ATCC NSCLC
786-0 renal = system: 786-0 renal
COLO 205 colon = system: COLO 205 colon

Measured: growth

CN1CCN(Cc2ccc(NC(=O)c3cccc(C#Cc4cnc(N)c5ncccc45)c3F)cc2C(F)(F)F)CC1
inactive: NCI-H23 lung 61.4% | NCI-H226 lung 19.3% | NCI-H322M lung 46.7% | HOP-62 NSCLC 49.4% | HOP-92 NSCLC 26.5% | A549/ATCC NSCLC 38.2% | COLO 205 colon 42.5%
active: NCI-H460 lung -71.8% | NCI-H522 lung -9.1% | 786-0 renal -88.2%

O=C(/C=C/c1ccccc1)n1c(-c2ccccc2)nc2ccccc21
inactive: NCI-H23 lung 101% | NCI-H226 lung 101% | NCI-H322M lung 108% | HOP-62 NSCLC 105% | NCI-H460 lung 103% | HOP-92 NSCLC 91.6% | NCI-H522 lung 102% | A549/ATCC NSCLC 101% | 786-0 renal 100% | COLO 205 colon 109%

C/C(=N\NC(=S)N1CCCCC1)c1ccccn1
active: NCI-H226 lung 7.07% | NCI-H322M lung 4.53% | NCI-H460 lung -23.9% | HOP-92 NSCLC -1.04% | A549/ATCC NSCLC 9.13% | COLO 205 colon -14%
inactive: NCI-H23 lung 30.8% | HOP-62 NSCLC 21% | NCI-H522 lung 11.5% | 786-0 renal 15.5%

O=C1Nc2ccccc2/C1=C/c1c[nH]c2ccccc12
inactive: NCI-H23 lung 78.9% | NCI-H226 lung 83.4% | NCI-H322M lung 70.1% | HOP-62 NSCLC 66% | NCI-H460 lung 88.7% | HOP-92 NSCLC 65.2% | NCI-H522 lung 88.7% | A549/ATCC NSCLC 77.3% | 786-0 renal 105% | COLO 205 colon 115%

FC(F)(F)C1=NNC(c2ccc3ccccc3c2)=NN1
inactive: NCI-H23 lung 94.2% | NCI-H226 lung 87.4% | NCI-H322M lung 103% | HOP-62 NSCLC 106% | NCI-H460 lung 101% | HOP-92 NSCLC 95.6% | NCI-H522 lung 97.2% | A549/ATCC NSCLC 102% | 786-0 renal 107% | COLO 205 colon 105%

Cc1c(-c2ccc(-c3ccccc3F)cc2)nc2ccc(F)cc2c1C(=O)O
inactive: NCI-H23 lung 54.6% | NCI-H226 lung 65.4% | NCI-H322M lung 44.5% | HOP-62 NSCLC 49.3% | NCI-H460 lung 10.6% | HOP-92 NSCLC 42.5% | NCI-H522 lung 34.3% | A549/ATCC NSCLC 34.7% | 786-0 renal 23% | COLO 205 colon 49.2%

CCOc1cccc(/C=N/NC(=O)Cc2ccc(Nc3ccnc(C(F)(F)F)c3)cc2)c1O
inactive: NCI-H23 lung 39% | NCI-H322M lung 36.8% | HOP-92 NSCLC 46.7% | NCI-H522 lung 13.4% | A549/ATCC NSCLC 47.3% | 786-0 renal 29%
active: NCI-H226 lung -1.59% | HOP-62 NSCLC 7.88% | NCI-H460 lung 0.302% | COLO 205 colon 4.75%

C/C(=N\OC(=O)Nc1ccccc1)c1ccccc1
inactive: NCI-H23 lung 105% | NCI-H226 lung 95.2% | NCI-H322M lung 99.1% | HOP-62 NSCLC 118% | NCI-H460 lung 103% | HOP-92 NSCLC 126% | NCI-H522 lung 98.6% | A549/ATCC NSCLC 88.3% | 786-0 renal 99.3% | COLO 205 colon 114%

COc1cc(C2=NOC(c3cc(OC)c(OC)c(OC)c3)C2)ccc1OCCCCOc1cc2c(cc1OC)C(=O)N1CCC[C@H]1C=N2 (stereo not given in full)
active: NCI-H23 lung -15.9% | NCI-H226 lung 9.32% | NCI-H322M lung -6.38% | HOP-62 NSCLC 9.48% | NCI-H460 lung -29.6% | HOP-92 NSCLC -29.3% | NCI-H522 lung -41.7% | A549/ATCC NSCLC 6.75% | 786-0 renal -4.62% | COLO 205 colon -78%

Cc1nc2ccc(Nc3nc(N4CCOCC4)nc(N4CCN(C)CC4)n3)cc2n1Cc1ccccc1
inactive: NCI-H23 lung 92% | NCI-H226 lung 95.8% | NCI-H322M lung 76.1% | HOP-62 NSCLC 86.6% | NCI-H460 lung 97.8% | HOP-92 NSCLC 64.5% | NCI-H522 lung 93.2% | A549/ATCC NSCLC 85.1% | 786-0 renal 72.8% | COLO 205 colon 73.2%

COc1ccc2[nH]c(O)c(/C=c3/ccc4c(c3)N=C(c3ccc(F)cc3)N=4)c2c1
active: HOP-92 NSCLC 4.86% | 786-0 renal -30.1%
inactive: NCI-H23 lung 71.7% | NCI-H226 lung 85.4% | NCI-H322M lung 49.4% | HOP-62 NSCLC 34.2% | NCI-H460 lung 36.9% | NCI-H522 lung 81% | A549/ATCC NSCLC 37.6% | COLO 205 colon 72.9%

COc1cc2c(cc1I)-c1c(cc(OC)c(OC)c1OC)CC[C@@H]2NC(C)=O
active: NCI-H23 lung 4.9% | NCI-H460 lung 1.44% | NCI-H522 lung -22.3% | COLO 205 colon -52.8%
inactive: NCI-H226 lung 33.6% | NCI-H322M lung 61.6% | HOP-62 NSCLC 14.7% | HOP-92 NSCLC 43.7% | A549/ATCC NSCLC 28.3% | 786-0 renal 16.4%

N=C(N)c1ccc(-c2ccc(-c3cc(Cl)cc(Cl)c3)o2)nc1
inactive: NCI-H226 lung 99.5% | HOP-92 NSCLC 73.3%
active: NCI-H23 lung 3.49% | NCI-H322M lung -30.9% | HOP-62 NSCLC -72.7% | NCI-H460 lung -78.8% | NCI-H522 lung -67.4% | A549/ATCC NSCLC -68.8% | 786-0 renal -64.9% | COLO 205 colon -76.6%

COc1cc2nccc(Oc3ccc(NC(=O)C4(C(=O)Nc5ccc(F)cc5)CC4)cc3)c2cc1O
inactive: NCI-H23 lung 57.4% | NCI-H226 lung 67.1% | NCI-H322M lung 87.7% | HOP-62 NSCLC 57.6% | NCI-H460 lung 48.1% | HOP-92 NSCLC 33.4% | NCI-H522 lung 68% | A549/ATCC NSCLC 56.4% | 786-0 renal 96.2% | COLO 205 colon 91%

CCN(CC)Cc1cc(Nc2nc(NC3CCC(N(C)C)CC3)c3ccccc3n2)ccc1OC (stereo not given)
inactive: NCI-H23 lung 87.8% | NCI-H226 lung 75.5% | NCI-H322M lung 76.5% | HOP-62 NSCLC 79.4% | NCI-H460 lung 89.7% | HOP-92 NSCLC 25.3% | NCI-H522 lung 44% | A549/ATCC NSCLC 67.8% | 786-0 renal 97.8% | COLO 205 colon 12%

CN=C1C=C/C(=N/N=c2/ccn(O)cc2C)C=C1C
inactive: NCI-H23 lung 90% | NCI-H226 lung 103% | NCI-H322M lung 113% | HOP-62 NSCLC 97.2% | NCI-H460 lung 111% | HOP-92 NSCLC 85.7% | NCI-H522 lung 77.9% | A549/ATCC NSCLC 88.8% | 786-0 renal 89.3% | COLO 205 colon 138%

CC(C)N1CCN(c2ccncc2S(=O)(=O)N2CCN(C)CC2)CC1
inactive: NCI-H23 lung 96.8% | NCI-H226 lung 89.7% | NCI-H322M lung 123% | HOP-62 NSCLC 106% | NCI-H460 lung 102% | HOP-92 NSCLC 108% | NCI-H522 lung 92.7% | A549/ATCC NSCLC 101% | 786-0 renal 98.6% | COLO 205 colon 105%

CCN(CC)CCCC(C)N/C(c1cccc(OC)c1)=c1\c(=O)[nH]n(-c2c3ccccc3nc3ccccc23)c(=O)\c1=C(/NC(C)CCCN(CC)CC)c1cccc(OC)c1 (stereo not given)
active: NCI-H23 lung -26.3% | NCI-H226 lung -25.2% | NCI-H322M lung -37.7% | HOP-62 NSCLC -22.5% | NCI-H460 lung -34.1% | HOP-92 NSCLC -70% | NCI-H522 lung -85.6% | A549/ATCC NSCLC -59.2% | 786-0 renal 3.27% | COLO 205 colon -90.1%

Cc1ccc(NC(=O)c2nc(S(C)=O)oc2-c2ccc(F)cc2)cc1Nc1nccc(-c2cccnc2)n1 (stereo not given)
inactive: NCI-H23 lung 50% | NCI-H226 lung 51.7% | NCI-H322M lung 103% | HOP-62 NSCLC 58.2% | NCI-H460 lung 61.5% | HOP-92 NSCLC 96.2% | A549/ATCC NSCLC 95.4% | 786-0 renal 54.6% | COLO 205 colon 54%
active: NCI-H522 lung 7.97%

O=C(c1ccc(C(F)(F)F)c(Cl)c1)N(Cc1ccc(Cl)cc1)c1ccc(-c2cc(C(F)(F)F)[nH]n2)c(O)c1
active: NCI-H23 lung 6.5% | NCI-H226 lung -5.3% | HOP-62 NSCLC -4.7% | NCI-H460 lung 6.77% | HOP-92 NSCLC -15.6% | NCI-H522 lung -1.27% | 786-0 renal 3.06% | COLO 205 colon -73.8%
inactive: NCI-H322M lung 14.4% | A549/ATCC NSCLC 12.8%
